# HT1080NT lethal: kills 2HG-producing HT-1080-NT fibrosarcoma cells; AID 686970; 360,000 tested, 1.6% active; HT-1080-NT fibrosarcoma viability, CellTiter-Glo ATP luminescence, 48 h; Potency, µM (doses to about 46.1 µM), inactives show at the highest dose activity, negative = less viability, most hits filed as cytotoxic;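 also: NT is the 2HG producing partner of a matched IDH1 knockdown line; potency is read from the fitted curve at half-maximal effect; 0% = DMSO-treated cells and -100% = media-only wells without cells; nearly all actives have a fitted effect of over 55% in size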
#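 Luminescent CellTiter-Glo readout after 48 hours of compound exposure at 37 degrees C defined viability of HT-1080-NT cells. Activity was normalized to DMSO wells and cell-free media wells; concentration-response curves were fitted and assigned curve classes.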
# HT1080 IDH1KD tx: toxicity to HT-1080 IDH1 knockdown cells (counter line). Potency, µM (titrated, usually from 46.1 µM), without a hit: at the highest dose activity, negative = toxicity, hits mostly cytotoxic. 360,000 tested, 2% active. HT-1080 IDH1 knockdown viability, ATP luminescence, 48 h;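 also: potency is read from the fitted curve at half-maximal effect; 0% = DMSO wells and -100% = cell-free medium wells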
#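 Viability of IDH1-knockdown HT-1080 fibrosarcoma cells was assessed by CellTiter-Glo after 48 h at 37 °C with titrated compound; concentration-effect curves were classified by fit quality and response size.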
# DT40 TDP1 CPT: growth inhibition of DT40 Tdp1-/-;hTDP1 cells with camptothecin (screen for TDP1 inhibitors). Potency, µM (top dose mostly 46.2 µM), inactives show at the top dose activity change, negative = growth inhibition, actives largely listed as inhibitors. AID 686979. chicken DT40 Tdp1-/-;hTDP1 cells + 20 nM CPT, ATP luminescence, 48 h. 420,000 tested, 12% active; also: potency is read from the fitted curve at half-maximal effect; nearly all actives have a fitted effect of over 55% in size
#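 Cell growth measured by CellTiter-Glo luminescence after a minimum 48 h, 37 C compound exposure with 20 nM CPT in Tdp1-knockout DT40 cells stably expressing hTDP1, seeded 400/well; qHTS titration format.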
# DT40 TDP1 no CPT: qHTS for Inhibitors of human tyrosyl-DNA phosphodiesterase 1 (TDP1): qHTS in cells in absence of CPT; DT40 Tdp1-/- hTDP1 cells, no CPT, ATP luminescence, 48 h; Potency, µM (top dose mostly 46.2 µM), for inactives: at the highest dose activity change, negative = growth inhibition, actives largely listed as inhibitors; 420,000 tested, 15% active; also: potency is read from the fitted curve at half-maximal effect; nearly all actives have a fitted effect of over 55% in size
#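 Compound effects on proliferation are scored in DT40 Tdp1-/-;hTDP1 cells in the absence of CPT. ATP levels (CellTiter-Glo luminescence) are recorded after a ≥48 hr, 37 °C incubation.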
# IL-1B inflam inh: inhibitors of inflammasome signaling (IL-1 beta secretion) | THP-1 LPS/ATP IL-1B secretion, AlphaLISA, 16 h; active compounds read low | activity change, % at 57.5 µM | 360,000 tested, 4.7% active | AID 743279; in the data active = activity change below about -50%; inconclusive = mostly about -30% to -49%
#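 Secreted IL-1B measured by AlphaLISA bead assay after 16 h compound exposure of THP-1 cells; compounds (final up to 57.5 uM) added 1 h before LPS (250 ng/mL) and ATP (1.25 mM) stimulation; lower signal means less secretion.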
# An asterisk follows results filed as active; i = inactive; ? = inconclusive; . = no result given; [ ] = dose if it differs, or a comment. The list is not random: actives were taken first. Their share in the collection is about 19%. Unless noted, calls follow the shape of the dose curve; as a rule, active = well fitted curve in the direction sought with a large enough effect; inconclusive = small, poorly fitted or top-dose-only effect, or another doubt; inactive = no such curve, though single readings can be large; an effect the other way counts as inactive or inconclusive. Unless noted, % is scaled to controls: 0 for no effect and ±100 for the full control effect.
SMILES,HT1080NT lethal,HT1080 IDH1KD tx,DT40 TDP1 CPT,DT40 TDP1 no CPT,IL-1B inflam inh
Fc1ccc(NC(=S)Nc2cccnc2)c(F)c1F,-1%,1%,11%,-24%,31
Cc1ccc(S(=O)(=O)N(C)C[C@@H]2OCCCC[C@@H](C)Oc3ccc(NS(=O)(=O)c4c(C)noc4C)cc3C(=O)N([C@H](C)CO)C[C@@H]2C)cc1,-9%,-22%,16µM*,12µM*,-21
COc1ccc(NC(=O)C(NCC(C)C)c2ccccc2)cc1Cl (configuration not stated),7%,4%,-13%,-8%,-19
CNC(=O)/C(C#N)=C/c1c(N(Cc2ccccc2)Cc2ccccc2)nc2c(C)cccn2c1=O,18µM*,?,?,?,?
O=C(CSc1nnc(-c2cccnc2)n1-c1ccccc1)N1CCN(c2ccc(F)cc2)CC1,4%,5%,?,21µM*,-6
CCOc1ccc(S(=O)(=O)N2CCN(Cc3ccc4c(c3)OCO4)CC2)cc1C,7%,0%,-21%,-18%,-16
CC(=O)N1CCCC1c1nc2ccccc2n1Cc1ccccc1F (configuration not stated),.,.,-22%,?,.
CC[C@]12c3[nH]c4cc(-c5ccco5)ccc4c3CCN1C(=O)[C@@H](CC(=O)NCc1cccc(C(F)(F)F)c1)C[C@@H]2C(=O)N1CCN(C(=O)C2CC2)CC1,-26%,?,16µM*,?,0
O=C(N1CCc2[nH]c3ccccc3c2C1)C(F)(F)F,-4%,-4%,?,-1%,-11
CCOc1ccc(-n2c(=O)c3c(C)c(C)sc3n(CC(=O)Nc3ccc(CC)cc3)c2=O)cc1,.,.,?,-22%,.
CNC(=O)c1ccsc1NC(=O)C1CCN(S(=O)(=O)c2ccc(Cl)s2)CC1,?,?,16µM*,?,23
C#Cc1ccc([C@H]2C=C(C(=O)N3CCN(Cc4ccc5c(c4)OCO5)CC3)O[C@@H](OCC)[C@@H]2CCCO)cc1,-7%,-14%,?,?,-50*
COc1ccc(-n2nnc3c(SCC(=O)NCc4ccco4)ncnc32)cc1,-27%,?,?,2.9µM*,-16
Cc1nc(C)c(-c2ccc(SCC(=O)Nc3ccccc3)nn2)s1,-13%,-21%,23µM*,26µM*,i
O=C1NC(Cc2ccccc2)c2nc3ccc(Cl)cc3c(=O)n2-c2ncccc21 (configuration not stated),-24%,-17%,?,21µM*,-6
COc1ccc(Cc2c(C(C)(C)C)nc3ccc(C)cn23)c(C)c1,?,?,15µM*,13µM*,-14
CCc1ccc(NC(=O)C(C)OC(=O)C2CCC(=O)N2)cc1 (configuration not stated),14%,8%,-2%,1%,9
COc1ccccc1-c1sc2ccccc2c1-c1cnc(N2CCOCC2)nc1,-10%,-15%,-7%,?,0
Cc1ccc(Sc2c(C)nn(C(=O)c3ccc(Cl)cc3)c2C)cc1,.,.,6%,-4%,.
N#Cc1ccccc1S(=O)(=O)N1CCN(Cc2cc3c(cc2Br)OCCO3)CC1,0%,-18%,16µM*,?,-1
Cc1ccc(Cn2ccn(Cc3ccccc3F)c(=O)c2=O)cc1,.,.,-11%,-27%,.
Cc1cccc(C)c1NC(=O)C(c1ccncc1)n1c(=O)c(-c2cc3ccccc3[nH]2)nc2ccccc21 (configuration not stated),21µM*,18µM*,12µM*,21µM*,-17
CC1(CCc2ccc3c(c2)OCO3)NCCc2c1[nH]c1ccccc21 (configuration not stated),-26%,-19%,?,18µM*,-57*
CCCOc1ccc(C2Nc3cccc4cccc(c34)N2)cc1,0%,-9%,21µM*,6.5µM*,34
COc1ccc(-c2noc3c2-c2nc(-c4ccccc4C)sc2CC3)cc1,13µM*,?,?,?,53
SMILES,HT1080NT lethal,HT1080 IDH1KD tx,DT40 TDP1 CPT,DT40 TDP1 no CPT,IL-1B inflam inh
CC1=NN(c2ccccc2)C(=O)/C1=C/C=C/c1ccc(N(C)C)cc1,-8%,-2%,23µM*,23µM*,-3
COC(=O)c1[nH]c2c(c1C)C(=O)CC(c1ccc(OC)c(OC)c1)C2 (configuration not stated),3%,7%,?,-26%,19
O=C(NC1CCCCCCC1)C1CCN(c2nc3ccccc3o2)CC1,?,-30%,?,16µM*,-19
O=C(CN1C(=O)/C(=C/c2ccccc2)SC1=S)N1CCN(CCc2ccccn2)CC1,4%,7%,8.2µM*,12µM*,8
Cc1cccc(-n2ncc3c(NC(C)C)ncnc32)c1,-6%,-1%,?,?,-23
O=C(CSC1=NS(=O)(=O)c2ccccc2N1)NCCc1ccccc1,3%,6%,13%,0%,10
Cc1csc(NC(=O)C(C)Oc2ccc(Br)cc2)n1 (configuration not stated),-1%,-24%,-20%,?,-14
CCCN(CCC)C1=CC(=[N+]2CCCC2)CC(C)(C)C1,2.1µM*,2.3µM*,0.21µM*,0.13µM*,?
CC(C)(C)C(=O)N1CCN(c2nc3ccc(Cl)cc3s2)CC1,-5%,-16%,?,23µM*,?
COc1ccc(S(=O)(=O)N2CCCC(C(=O)NCCC3=CCCCC3)C2)cc1 (configuration not stated),0%,-13%,-7%,?,-1
COc1ccc(-c2cc3nc(NCCCN(C)C)n(C)c(=O)c3s2)cc1OC,-28%,2%,?,?,-15
CN(C)P(=NC(=O)COc1ccc(Cl)cc1Cl)(N(C)C)N(C)C,2%,-12%,?,?,8

# Source: PubChem BioAssay
